Laboratory results from PMC7862700, “An all-to-all approach to the identification of sequence-specific readers for epigenetic DNA modifications on cytosine”.

Assays:
Assay in all cases: DAPPL (digital affinity profiling via proximity ligation, sequencing); 10 mM Tris-HCl pH 7.5, 50 mM NaCl, 1 mM DTT, 4% glycerol, room temperature, 30 min; GST-TFs on glutathione beads, 16-mer random dsDNA library, 0.1% formaldehyde crosslink after washing; high values mean tight binding
Details in all cases: protein: recombinant; tags: N-terminal GST; dsDNA, one strand shown
FLI1 = target: T1, FLI1 (Homo sapiens, UniProt Q01543 1-452)
T1 sequence: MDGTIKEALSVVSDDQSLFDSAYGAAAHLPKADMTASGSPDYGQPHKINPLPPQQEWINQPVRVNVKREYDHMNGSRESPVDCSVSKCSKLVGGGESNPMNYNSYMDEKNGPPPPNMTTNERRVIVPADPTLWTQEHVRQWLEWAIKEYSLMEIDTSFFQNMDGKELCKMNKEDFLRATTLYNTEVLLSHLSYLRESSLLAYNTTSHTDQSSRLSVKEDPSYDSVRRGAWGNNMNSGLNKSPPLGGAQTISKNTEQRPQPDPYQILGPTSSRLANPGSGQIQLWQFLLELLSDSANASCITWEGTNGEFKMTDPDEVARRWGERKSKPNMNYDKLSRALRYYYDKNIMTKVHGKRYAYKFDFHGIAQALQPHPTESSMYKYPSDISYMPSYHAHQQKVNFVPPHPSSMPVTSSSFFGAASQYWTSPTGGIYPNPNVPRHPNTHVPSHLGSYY
Method in brief: (§1)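 Human transcription factors fused to GST were expressed in yeast, captured on glutathione beads, given DNA barcodes and pooled with a GST-only negative control. Pools were incubated with 200 nmole of a 16-mer random double-stranded DNA library in Tris/NaCl/DTT/glycerol buffer at room temperature for 30 min. They were then washed, crosslinked with 0.1% formaldehyde, proximity-ligated (BsaI/T4 ligase, 1 h, 37 °C), PCR-amplified and sequenced on an Illumina NextSeq500. Binding signal is each 6-mer's read frequency for a factor divided by its frequency for the GST control.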

ELK1 = target: T2, ELK1 (Homo sapiens, UniProt P19419 1-428)
T2 sequence: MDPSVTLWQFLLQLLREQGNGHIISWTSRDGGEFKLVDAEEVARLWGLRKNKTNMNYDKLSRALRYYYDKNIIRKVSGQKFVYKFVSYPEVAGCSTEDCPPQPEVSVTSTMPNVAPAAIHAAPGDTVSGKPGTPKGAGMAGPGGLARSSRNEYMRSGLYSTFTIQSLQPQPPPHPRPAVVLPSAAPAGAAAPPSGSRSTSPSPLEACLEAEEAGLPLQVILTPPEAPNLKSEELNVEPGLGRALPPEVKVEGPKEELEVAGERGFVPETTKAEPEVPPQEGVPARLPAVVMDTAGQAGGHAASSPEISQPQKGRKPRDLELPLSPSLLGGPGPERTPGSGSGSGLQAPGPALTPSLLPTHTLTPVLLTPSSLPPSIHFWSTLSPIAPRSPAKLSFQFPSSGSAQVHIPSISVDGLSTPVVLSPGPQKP
Method in brief: as §1

GABPA = target: T3, GABPA (Homo sapiens, UniProt Q06546 1-454)
T3 sequence: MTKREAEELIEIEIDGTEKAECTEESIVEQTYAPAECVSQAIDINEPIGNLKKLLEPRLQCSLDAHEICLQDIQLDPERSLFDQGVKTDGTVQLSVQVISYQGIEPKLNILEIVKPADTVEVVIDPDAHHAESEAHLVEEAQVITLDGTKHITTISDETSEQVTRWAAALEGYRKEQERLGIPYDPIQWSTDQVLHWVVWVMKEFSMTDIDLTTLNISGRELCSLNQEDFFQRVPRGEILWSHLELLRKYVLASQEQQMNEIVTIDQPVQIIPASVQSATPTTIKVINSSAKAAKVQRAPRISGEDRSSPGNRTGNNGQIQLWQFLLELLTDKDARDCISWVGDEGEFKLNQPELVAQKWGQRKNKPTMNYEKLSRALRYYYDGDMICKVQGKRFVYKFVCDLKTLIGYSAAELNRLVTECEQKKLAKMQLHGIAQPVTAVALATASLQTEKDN
Method in brief: as §1

ERG = target: T4, ERG (Homo sapiens, UniProt P11308 1-479)
T4 sequence: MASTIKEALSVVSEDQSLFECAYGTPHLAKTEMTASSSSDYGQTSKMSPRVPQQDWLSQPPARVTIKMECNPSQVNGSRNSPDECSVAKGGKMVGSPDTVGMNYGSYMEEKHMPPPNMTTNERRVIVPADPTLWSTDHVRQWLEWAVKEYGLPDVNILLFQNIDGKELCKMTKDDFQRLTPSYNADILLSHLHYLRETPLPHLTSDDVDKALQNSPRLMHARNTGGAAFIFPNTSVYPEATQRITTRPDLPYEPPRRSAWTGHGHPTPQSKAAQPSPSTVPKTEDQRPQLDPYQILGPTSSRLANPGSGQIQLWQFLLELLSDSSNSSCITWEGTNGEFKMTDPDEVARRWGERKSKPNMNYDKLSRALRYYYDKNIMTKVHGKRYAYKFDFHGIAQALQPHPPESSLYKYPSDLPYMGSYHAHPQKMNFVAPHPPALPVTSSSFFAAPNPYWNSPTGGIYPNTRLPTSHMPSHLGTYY
Method in brief: as §1

ELF1 = ELF1 (Homo sapiens, UniProt P32519 1-619)
ELF1, sequence (P32519 whole entry): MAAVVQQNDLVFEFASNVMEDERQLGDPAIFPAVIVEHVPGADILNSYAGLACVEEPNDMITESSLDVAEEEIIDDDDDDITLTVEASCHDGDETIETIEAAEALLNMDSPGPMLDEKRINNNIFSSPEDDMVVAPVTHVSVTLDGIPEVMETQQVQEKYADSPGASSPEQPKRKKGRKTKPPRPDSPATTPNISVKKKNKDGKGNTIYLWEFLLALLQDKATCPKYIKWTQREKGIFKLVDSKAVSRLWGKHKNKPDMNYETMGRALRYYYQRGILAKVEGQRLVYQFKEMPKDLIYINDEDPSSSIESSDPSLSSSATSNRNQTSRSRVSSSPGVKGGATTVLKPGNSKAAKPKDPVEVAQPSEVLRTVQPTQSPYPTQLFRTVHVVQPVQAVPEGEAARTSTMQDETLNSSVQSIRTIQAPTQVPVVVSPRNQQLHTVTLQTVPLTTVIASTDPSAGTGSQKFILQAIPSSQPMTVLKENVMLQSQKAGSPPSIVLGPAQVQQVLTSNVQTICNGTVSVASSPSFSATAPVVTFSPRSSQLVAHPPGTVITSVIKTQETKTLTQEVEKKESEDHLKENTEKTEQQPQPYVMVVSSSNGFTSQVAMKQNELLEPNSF
Method in brief: as §1

EHF = target: T5, EHF (Homo sapiens, UniProt Q9NZC4 1-300)
T5 sequence: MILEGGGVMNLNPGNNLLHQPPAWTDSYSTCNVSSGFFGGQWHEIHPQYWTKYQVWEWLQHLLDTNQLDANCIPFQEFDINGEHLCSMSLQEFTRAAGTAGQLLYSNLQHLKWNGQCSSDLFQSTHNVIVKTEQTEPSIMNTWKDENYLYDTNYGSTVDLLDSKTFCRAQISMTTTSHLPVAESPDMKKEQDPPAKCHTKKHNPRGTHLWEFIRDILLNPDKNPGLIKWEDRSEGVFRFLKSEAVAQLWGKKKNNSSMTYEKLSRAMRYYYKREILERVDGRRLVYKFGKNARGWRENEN
Method in brief: as §1

SPI1 = SPI1 (Homo sapiens, UniProt P17947 1-270)
Method in brief: as §1

SPIB = SPIB (Homo sapiens, UniProt Q01892 1-262)
SPIB, sequence (Q01892 whole entry): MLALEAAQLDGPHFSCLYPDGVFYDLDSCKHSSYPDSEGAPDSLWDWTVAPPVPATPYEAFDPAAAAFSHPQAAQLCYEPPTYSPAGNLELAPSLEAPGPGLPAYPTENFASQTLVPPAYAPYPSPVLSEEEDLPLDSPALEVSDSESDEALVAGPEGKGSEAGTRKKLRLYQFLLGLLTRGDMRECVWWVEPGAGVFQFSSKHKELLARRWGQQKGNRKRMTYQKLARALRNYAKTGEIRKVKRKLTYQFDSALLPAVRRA
Method in brief: as §1

ELK3 = target: T6, ELK3 (Homo sapiens, UniProt P41970 1-407)
T6 sequence: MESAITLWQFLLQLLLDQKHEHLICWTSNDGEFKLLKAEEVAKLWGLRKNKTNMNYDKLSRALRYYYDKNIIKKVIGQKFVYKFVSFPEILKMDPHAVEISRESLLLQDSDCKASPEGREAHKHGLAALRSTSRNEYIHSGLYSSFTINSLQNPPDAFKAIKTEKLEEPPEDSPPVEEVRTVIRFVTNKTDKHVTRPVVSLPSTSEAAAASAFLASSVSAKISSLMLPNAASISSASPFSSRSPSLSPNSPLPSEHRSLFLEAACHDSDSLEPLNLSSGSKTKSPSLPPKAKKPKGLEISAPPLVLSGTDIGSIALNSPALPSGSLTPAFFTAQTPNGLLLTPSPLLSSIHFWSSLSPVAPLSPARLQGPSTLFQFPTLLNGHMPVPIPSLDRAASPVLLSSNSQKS
Method in brief: as §1

Row | Sequence | binding signal (FLI1) | binding signal (ELK1) | binding signal (GABPA) | binding signal (ERG) | binding signal (ELF1) | binding signal (EHF) | binding signal (SPI1) | binding signal (SPIB) | binding signal (ELK3)
1 | TACCGA | 1.26 fold enrichment (6-mer frequency, TF over GST control) | 1.1 fold enrichment (6-mer frequency, TF over GST control) | 1.13 fold enrichment (6-mer frequency, TF over GST control) | 1.07 fold enrichment (6-mer frequency, TF over GST control) | 1.17 fold enrichment (6-mer frequency, TF over GST control) | 1.1 fold enrichment (6-mer frequency, TF over GST control) | 1.12 fold enrichment (6-mer frequency, TF over GST control) | 1.16 fold enrichment (6-mer frequency, TF over GST control) | 1.12 fold enrichment (6-mer frequency, TF over GST control)
2 | TAAACC | 1.27 fold enrichment (6-mer frequency, TF over GST control) | 1.22 fold enrichment (6-mer frequency, TF over GST control) | 1.22 fold enrichment (6-mer frequency, TF over GST control) | 1.21 fold enrichment (6-mer frequency, TF over GST control) | 1.26 fold enrichment (6-mer frequency, TF over GST control) | 1.17 fold enrichment (6-mer frequency, TF over GST control) | 1.19 fold enrichment (6-mer frequency, TF over GST control) | 1.31 fold enrichment (6-mer frequency, TF over GST control) | 1.25 fold enrichment (6-mer frequency, TF over GST control)
3 | GAAGCT | 1.62 fold enrichment (6-mer frequency, TF over GST control) | 1.7 fold enrichment (6-mer frequency, TF over GST control) | 1.52 fold enrichment (6-mer frequency, TF over GST control) | 1.64 fold enrichment (6-mer frequency, TF over GST control) | 1.44 fold enrichment (6-mer frequency, TF over GST control) | 1.69 fold enrichment (6-mer frequency, TF over GST control) | 1.63 fold enrichment (6-mer frequency, TF over GST control) | 1.64 fold enrichment (6-mer frequency, TF over GST control) | 1.66 fold enrichment (6-mer frequency, TF over GST control)
4 | ACCTGG | 1.25 fold enrichment (6-mer frequency, TF over GST control) | 1.28 fold enrichment (6-mer frequency, TF over GST control) | 1.25 fold enrichment (6-mer frequency, TF over GST control) | 1.25 fold enrichment (6-mer frequency, TF over GST control) | 1.25 fold enrichment (6-mer frequency, TF over GST control) | 1.22 fold enrichment (6-mer frequency, TF over GST control) | 1.2 fold enrichment (6-mer frequency, TF over GST control) | 1.31 fold enrichment (6-mer frequency, TF over GST control) | 1.23 fold enrichment (6-mer frequency, TF over GST control)
5 | CAGGAA | 1.63 fold enrichment (6-mer frequency, TF over GST control) | 1.57 fold enrichment (6-mer frequency, TF over GST control) | 1.5 fold enrichment (6-mer frequency, TF over GST control) | 1.83 fold enrichment (6-mer frequency, TF over GST control) | 1.48 fold enrichment (6-mer frequency, TF over GST control) | 1.79 fold enrichment (6-mer frequency, TF over GST control) | 1.96 fold enrichment (6-mer frequency, TF over GST control) | 1.69 fold enrichment (6-mer frequency, TF over GST control) | 1.57 fold enrichment (6-mer frequency, TF over GST control)
6 | ATGTGT | 1.04 fold enrichment (6-mer frequency, TF over GST control) | 1.11 fold enrichment (6-mer frequency, TF over GST control) | 1.06 fold enrichment (6-mer frequency, TF over GST control) | 1.03 fold enrichment (6-mer frequency, TF over GST control) | 1.03 fold enrichment (6-mer frequency, TF over GST control) | 1.08 fold enrichment (6-mer frequency, TF over GST control) | 1.08 fold enrichment (6-mer frequency, TF over GST control) | 1.11 fold enrichment (6-mer frequency, TF over GST control) | 1.06 fold enrichment (6-mer frequency, TF over GST control)
7 | TTACCG | 1.16 fold enrichment (6-mer frequency, TF over GST control) | 1.16 fold enrichment (6-mer frequency, TF over GST control) | 1.12 fold enrichment (6-mer frequency, TF over GST control) | 1.2 fold enrichment (6-mer frequency, TF over GST control) | 1.11 fold enrichment (6-mer frequency, TF over GST control) | 1.24 fold enrichment (6-mer frequency, TF over GST control) | 1.17 fold enrichment (6-mer frequency, TF over GST control) | 1.15 fold enrichment (6-mer frequency, TF over GST control) | 1.18 fold enrichment (6-mer frequency, TF over GST control)
